Measured values as given in the supplement of paper PMC11417369.
± gives the standard deviation of the averaged measurements. The full ranking holds about 25,000 sequences; the median of “ln(normalized median fluorescence intensity)” is about 8.9, and the highest 2% start at about 10. The full list was thinned out, with the highest values kept by preference.

Test system: PfAP2-LT AP2 domain (GST-tagged)
Experiment: gcPBM binding intensity (ln(normalized median fluorescence intensity)); higher = stronger DNA binding
Summary of the method: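 Binding intensity is the highest Masliner-normalised natural-log median intensity over replicate spots in either probe orientation. To obtain it, GST-tagged P. falciparum DNA-binding domains made in E. coli were incubated for 1 h on an Agilent 4 × 180k array of primer-extended double-stranded 36-bp intergenic genomic probes plus negative controls. Detection used Alexa488 anti-GST antibody with scanning at 488 nm.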

Sequence | gcPBM binding intensity (ln)
TATTTATAAACATACGCACACATTAAAATATATATA [CACACA_site6051] | 9.02 ± 0.4
AAAAAAAAAAAAGAAACACACACATATATATATATA [CACACA_site8525] | 9.94 ± 0.3
TATATACACATATATAAACACACAAAAAAAAAAAAA [CACACA_site8626] | 8.89 ± 0.4
TATAAATATACACCCACACACATATATAAATAAATA [CACACA_site7717] | 9.65 ± 0.16
ATATTATAGTTATGAACATGCAAACATTACGAAATA [TGCATGCA_site54] | 8.76 ± 0.5
ATAAAACAAAAACACACACACATACACAAAAAAAAA [CACACA_site3848] | 10.1 ± 0.3
CATATTTGGAAACACACACACATATTTATATATATA [CACACA_site3569] | 9.62 ± 0.38
TTCTTATATTGTACAGTACACACCTTTATAATGTTA [CACACA_site7953] | 9.15 ± 0.49
TTTTTTTCTTGTTTTAAATAATATACTGGAAAAAAA [CACACA_negctrl_site585] | 7.88 ± 0.33
CACCCACACCAACACACACACATATATAATATATAT [CACACA_site595] | 9.88 ± 0.33
ACAAGACAGATATATACACACATACATACATACATA [CACACA_site7472] | 9.43 ± 0.37
CAAGGACAATTTACAAACATAATATATGTATATATA [TGCATGCA_negctrl_site5] | 8.66 ± 0.55
ATATTTGCCCAAGATAGTACATATATATATATATAT [XGTACX_site7756] | 9.74 ± 0.2
TATATACACCCACATACACACAAATAAAAAAACACC [CACACA_site3414] | 9.64 ± 0.31
TATATATATAAATACACACACACACCGATATATATA [CACACA_site5408] | 9.97 ± 0.11
AAAAAGAAAAAAAAATGTACATAAAGTCTAATGATA [XGTACX_site4781] | 8.78 ± 0.49
AGTACAGACATAGACACACACACACCCATAAAAAAA [CACACA_site1515] | 9.99 ± 0.45
AAAAAAAAAAAAAACACACACACACGCACATATACA [CACACA_site7288] | 10.1 ± 0.3
CATACACATACACATACACACGCATAGAAACATACG [CACACA_site8666] | 9.55 ± 0.51
TACACAAGCGGACACACACACATATATATATATATA [CACACA_site4832] | 10.415 ± 0.0071
AAAATAACGAGTCAAACACACATATTTATATTTATA [CACACA_site7050] | 8.95 ± 0.45
AATAATAATTTAAAAAGTACATTCTAATAAACACGT [XGTACX_site1444] | 8.78 ± 0.52

Sequence | gcPBM binding intensity (ln)
TATTTTTTTGTGTTTGGTACACACGTTATAAAAAAT [XGTACX_site2655] | 8.8 ± 0.36
AAAAAAAAAATACATACACACACACCCACCCATATA [CACACA_site9187] | 10.18 ± 0.021
AAAAAAAAAAAACACACACACACATAAATATATATA [CACACA_site149] | 10.1 ± 0.18
GTAATTATTAATAAAACATGCGTATAAAATTTTCTC [TGCATGCA_site50] | 8.62 ± 0.46
TATACATACTCACCCACACACAAAAAAAAAAAAAAA [CACACA_site862] | 9.28 ± 0.47
GGCTAAAAGTTGCACACACACAAAAAAAAAAAAAAA [CACACA_site7531] | 9.37 ± 0.51
TAATAATAGTCTAATACATGCATCGATAACGGAACT [TGCATGCA_site98] | 8.82 ± 0.32
TATACAGACAGACACACACACATATATATATATATA [CACACA_site1734] | 10.3 ± 0.13
CACGCGCCCGGACACACACACACACCCATATATATA [CACACA_site5251] | 10.2 ± 0.57
AAAAATGAAAGGTGTACACATACAAACATAGAAAGA [CACACA_site5020] | 9.38 ± 0.52
TGCAACAAAATAAACACACACACACTAACACAAAAA [CACACA_site7567] | 9.98 ± 0.33
CGCACCCAAATATATACACACATATATATATATATA [CACACA_site1651] | 10.1 ± 0.16
CACCCCCACAGACACACACACACACCCACATATATA [CACACA_site365] | 10.54 ± 0.035
TTTATTTTATCATTTGCACACGCACGCCCACATAAA [CACACA_site353] | 9.39 ± 0.42
ATTTTTTTTTTTTTTTTGGGGGGGTATACTTTTAAA [CACACA_negctrl_site1020] | 10.6 ± 0.2
ATATATATAAAACACACACACAAAAAAAATAAAGAC [CACACA_site117] | 10.1 ± 0.28
ATATAAAGAAAAGGAACACACAAATATATATATATA [CACACA_site463] | 9.56 ± 0.25
ATATAAGTTTTTTCTCAAAAAGTATAACGAGCATGA [CACACA_negctrl_site1375] | 8.6 ± 0.4
AACAACTATTAATTTACACACATGTATTTATTTTAC [CACACA_site5683] | 9.3 ± 0.4
TGAAAAAAGAAAAATACACACATATAATATAATATA [CACACA_site2255] | 9.02 ± 0.49
CAGACGCACGTATTTGCACACATTGCCACGTAATTA [CACACA_site3349] | 9.28 ± 0.37
AAAATATAGTAACACATACACACATATATATTTATA [CACACA_site2504] | 9.19 ± 0.38

Sequence | gcPBM binding intensity (ln)
TATATATATATATACACACACACACCCATATATATA [CACACA_site2538] | 10.2 ± 0.3
TGGTAATACCCATACACACACACATACCCATATATA [CACACA_site5509] | 9.76 ± 0.33
TAAATACAGACATATACACACATATATATATATATA [CACACA_site4382] | 9.925 ± 0.0071
TGCACAAAATTATGCACACACCTAAAATTAATTTTT [CACACA_site5596] | 9.06 ± 0.34
CATAAATTAAAACACACACACACAAAAAAAAAAAAA [CACACA_site2262] | 9.84 ± 0.33
TTTATAAACAAATGAACACACAAACATATTTATATA [CACACA_site7478] | 8.86 ± 0.42
AAAAATAACATATAAACACACATATATATATATATA [CACACA_site3802] | 9.825 ± 0.0071
TCATAGTATAGACACACACACACACGCATATAAATA [CACACA_site6915] | 9.92 ± 0.13
ATTTATATATATGTATGTACGTATGTGTGTATATGT [XGTACX_site7587] | 9.36 ± 0.35
AAAATTATATGTAATTGTACGGAATTATATACGCAA [XGTACX_site2048] | 8.72 ± 0.41
CACATACAGATATATACACACAAATATAAATACACA [CACACA_site6512] | 9.52 ± 0.4
ATATATTAATATGTGTGTACTTAACCATTCATATGT [XGTACX_site7395] | 9.1 ± 0.4
TTTTTTTAAAAAAAGGGTACATATATATATTTTTCT [XGTACX_site1066] | 8.43 ± 0.49
TATCTCATAGTATACACACACACACGCGCACATATA [CACACA_site6917] | 10.1 ± 0.3
TATTAATATGGTAATACACACTAATATACTTTTGTT [CACACA_site6860] | 8.89 ± 0.5
TACATACATACATACACACACATATAGATTTATATA [CACACA_site6999] | 9.48 ± 0.28
AAAAAAAATACATACACACACACACCCACATATATA [CACACA_site3561] | 10.13 ± 0.05
CACAGATATATACATACACACATATATACACATATA [CACACA_site6323] | 9.39 ± 0.32
ACATACACATATACATGTACATATATATATATATAT [XGTACX_site5082] | 9.68 ± 0.3
ATAATATGAAATATAACACACATATATAAAAACATT [CACACA_site866] | 9.11 ± 0.33
GAAATATTGAAACACACACACAAACATATATATATA [CACACA_site1911] | 10.1 ± 0.26
TATACGCATATATACACACACATATATATATATATA [CACACA_site3416] | 10.1 ± 0.11

Sequence | gcPBM binding intensity (ln)
TTAAAAAATCACAACACACACACACCCAAAAAAAAA [CACACA_site1445] | 9.77 ± 0.26
AAACATAAGAAACACACACACATATATATATATATA [CACACA_site3642] | 10.32 ± 0.064
TTATTATTTTATAACACACACATATATATTATATCT [CACACA_site1434] | 9.11 ± 0.35
TACACAAAAATAAACACACACACATATAAATAAATA [CACACA_site6599] | 9.76 ± 0.3
TTTTACACTTTTTTTTGTACACACTAAAAAGATTAA [XGTACX_site8407] | 8.59 ± 0.52
AAAAAAAAAAAACACACACACAAAAAAAAATATATA [CACACA_site1105] | 9.85 ± 0.54
AATAAACATAAATACACACACAAAAAAAAAAACATA [CACACA_site4396] | 9.64 ± 0.33
CAAAAAAACAAACACACACACACACCGATATATATA [CACACA_site9218] | 10.1 ± 0.23
CATTAAACCGTGGGAGCACACACACCCACCCACCCA [CACACA_site8000] | 9.57 ± 0.2
AATATAAATAAACACACACACATATATATATATATT [CACACA_site2906] | 9.79 ± 0.21
TTTATTTATTATTGTTGTACACTTTTTATAAAAAAA [XGTACX_site5114] | 8.57 ± 0.53
TACACAAGGGGAAAAATATATATATATATATATATA [TGCATGCA_negctrl_site217] | 9.88 ± 0.028
TTTAACGTTGAATATACACACATATATATATATATA [CACACA_site3698] | 9.55 ± 0.042
TTCATTTATATAATCACACATTTTATCATCTATGTT [CACACA_site4327] | 8.98 ± 0.47
ATTATACACGCGCGCACACACAACAAAAAAAAAAAA [CACACA_site7630] | 9.43 ± 0.48
AAAAAATCACGACACACACACACACTAAAAAAAAAA [CACACA_site6792] | 10.1 ± 0.2
AATAAATATATATACACACCCATATATATATATATA [CACACA_site2595] | 9.73 ± 0.014
GTTACATACAGATACACACACATATATATATATATA [CACACA_site4652] | 10.2 ± 0.4
AATGAAAAGGAACATACACACCCCATATAAATATAT [CACACA_site7588] | 9.62 ± 0.13
TTATTGCGCACAATTTGTACATATATATATATAGAA [XGTACX_site7573] | 8.84 ± 0.4
CATACACGCGGACACACACACACACGCATATATAAC [CACACA_site6427] | 10.1 ± 0.23
CTAAATATATAAAAAAGTACAAAATAAATAATAATT [XGTACX_site2442] | 8.79 ± 0.46
